# From PubChem BioAssay (NCI)
# This is part of a sample that, as a whole, favours compounds with a hit. Of some 83,000 tested, about 20% had one in any assay.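 Step 1: grow cells in 96-well plates. Step 2: add test compound at a single concentration. Step 3: incubate 48 h. Step 4: record percent growth.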 The source made the active and inactive calls. How the source made its calls: active means growth percent below 10; inactive means the rest.
# System: UO-31 renal
# Test: NCI-60 one-dose screen, 48 h (100 = growth as untreated, 0 = no growth, -100 = all killed)
# Settings: 10 µM unless noted
row,SMILES,growth
1,COc1ccc(-c2cc(-c3nnc(SC/C(=N\O)c4ccccc4)n3-c3ccccc3)c3ccccc3n2)cc1,75.3% (inactive)
2,Cc1cc2c(cc1C)N(C(=O)CCl)CCN2C(=O)CCl,-81.5% (active)
3,COc1cc(-c2nc3ccccc3s2)ccc1OCc1nc2n(n1)S(=O)(=O)c1ccccc1N2C,72.8% (inactive)
4,O=C(Cn1c2ccccc2c2ccncc21)N/N=C\c1ccc2ccccc2c1,-28.3% (active)
5,COc1cc2ncnc(Oc3ccc(NC(=O)Nc4ccc(CN5CCOCC5)c(C(F)(F)F)c4)c4ccccc34)c2cc1OC,-11.9% (active)
6,COc1cc(NC(C)CCCN2C(=O)c3ccccc3C2=O)c2nccc(C)c2c1OC (stereo unspecified),80.9% (inactive)
7,Cc1ccc2c(c1)Nc1ccc(C)cc1C2(C)C,91.3% (inactive)
8,Cc1ccc(-c2cc(-c3nnc(SCC(=O)c4ccccc4)o3)c3ccccc3n2)cc1,74.6% (inactive)
9,COc1ccccc1N1CCN(CC(O)COc2c(Br)c(Br)c(Br)c3c2OC(C)(C)C3)CC1 (stereo unspecified),13.2% (inactive)
10,Fc1ccc(/C=N/n2c(-c3cc(Cl)cc(Cl)c3Cl)nn(CNc3ccc(Cl)nn3)c2=S)cc1,89.4% (inactive)
11,Nc1nc(Nc2ccc(OCc3cccc(F)c3)cc2)c2c(n1)[nH]c1ccc(O)cc12,-93.5% (active)
12,N#CC(C#N)=C(C#N)c1c[nH]c2ccccc12,63.9% (inactive)
13,FC(F)(F)c1cn(CC2CNC2)c2ncnc(Cl)c12,102% (inactive)
14,Cc1cc(N2CCOCC2)nc(N(CCNc2ccnc3cc(Cl)ccc23)Cc2ccco2)n1,24.3% (inactive)
15,C[C@H]1C=C(C[C@@H](O)CCCCCCCCCC[C@@H](O)[C@H]2CCC(=O)O2)C(=O)O1,82% (inactive)
16,S=c1ssnc1-c1ccccn1,-40.8% (active)
17,CC1(C)N=C(N)N=C(N)N1c1cccc(CCCCc2ccccc2)c1,27.2% (inactive)
18,O=[N+]([O-])c1cccc2cc(S(=O)(=O)O)ccc12,92.2% (inactive)
19,CCOc1cccc(Nc2nc(N)nc3[nH]c4ccc(O)cc4c23)c1,36.4% (inactive)

row,SMILES,growth
1,NN=C(c1ccc(Cl)cc1)c1ccc(Cl)cc1,81.8% (inactive)
2,O=C(N/N=C1\SCC(=O)N1c1ccccc1)c1cc(-c2cc3ccccc3o2)nn1-c1ccccc1,118% (inactive)
3,COc1ccc(N)c(S)c1,78.9% (inactive)
4,Nn1c(SCC(=O)Nc2cc(Cl)c(Cl)cc2Cl)nnc1-c1cc(F)c(Cl)cc1Cl,65.2% (inactive)
5,COc1cc(-c2nc3sc(C)cn3c2/C=C2\C(=O)Nc3ccccc32)c(Br)c(OC)c1OC,24.8% (inactive)
6,CC(=S)Nc1ccccc1,81.5% (inactive)
7,O=C(Nc1ccc(Cl)c(Cl)c1)Nc1ccc(Cl)c([N+](=O)[O-])c1,0.279% (active)
8,CCOC(=O)C(C)(CSSCC(C)(NC(=O)c1ccc2ccccc2c1)C(=O)OCC)NC(=O)c1ccc2ccccc2c1 (stereo unspecified),80.6% (inactive)
9,O=C(NC(=S)Nc1ccc(Cl)cc1)c1ccccc1,83.1% (inactive)
10,CSc1nc(N)nc2c1ncn2C,94.6% (inactive)
11,O=C(O)c1cc2ccccc2cc1Nc1ccccc1,82.5% (inactive)
12,O=C1CN(CCN2CC(=O)NC(=O)C2)CC(=O)N1,71.8% (inactive)
13,c1nc(SC2=NCCN2)c2[nH]cnc2n1,40.6% (inactive)
14,O=C(C[n+]1cccc(Br)c1)c1ccc2c(c1)CCCC2,90.1% (inactive)
15,NS(=O)(=O)c1ccc(-n2nc(-c3ccc(Cl)cc3)ccc2=O)cc1,91.7% (inactive)
16,O=[N+]([O-])c1ccc(NS(=O)(=O)c2ccccc2)c2ccccc12,25.5% (inactive)
17,CCC1S/C(=N\N=C(/C)c2cccs2)N(c2ccccc2)C1=O (stereo unspecified),110% (inactive)
18,Cc1cc(NCCN(C(C)C)C(C)C)nc(/N=C(\N)Nc2ccc(Cl)c(C(F)(F)F)c2)n1,-90.9% (active)
19,C=CCn1c(SCC(=O)Nc2ccc(/C(C)=N\O)cc2)nnc1-c1cc(-c2ccc(OC)cc2)nc2ccccc12,14.7% (inactive)

# System: TK-10 renal
# Test: as above
# Settings: 10 µM unless noted
row,SMILES,growth
1,COc1ccc(-c2cc(-c3nnc(SC/C(=N\O)c4ccccc4)n3-c3ccccc3)c3ccccc3n2)cc1,123% (inactive)
2,Cc1cc2c(cc1C)N(C(=O)CCl)CCN2C(=O)CCl,-96.9% (active)
3,COc1cc(-c2nc3ccccc3s2)ccc1OCc1nc2n(n1)S(=O)(=O)c1ccccc1N2C,87.8% (inactive)
4,O=C(Cn1c2ccccc2c2ccncc21)N/N=C\c1ccc2ccccc2c1,55.1% (inactive)
5,COc1cc2ncnc(Oc3ccc(NC(=O)Nc4ccc(CN5CCOCC5)c(C(F)(F)F)c4)c4ccccc34)c2cc1OC,12.7% (inactive)
6,COc1cc(NC(C)CCCN2C(=O)c3ccccc3C2=O)c2nccc(C)c2c1OC (stereo unspecified),122% (inactive)
7,Cc1ccc2c(c1)Nc1ccc(C)cc1C2(C)C,102% (inactive)
8,Cc1ccc(-c2cc(-c3nnc(SCC(=O)c4ccccc4)o3)c3ccccc3n2)cc1,61.8% (inactive)
9,COc1ccccc1N1CCN(CC(O)COc2c(Br)c(Br)c(Br)c3c2OC(C)(C)C3)CC1 (stereo unspecified),40.5% (inactive)
10,Fc1ccc(/C=N/n2c(-c3cc(Cl)cc(Cl)c3Cl)nn(CNc3ccc(Cl)nn3)c2=S)cc1,103% (inactive)
11,Nc1nc(Nc2ccc(OCc3cccc(F)c3)cc2)c2c(n1)[nH]c1ccc(O)cc12,-9.4% (active)
12,N#CC(C#N)=C(C#N)c1c[nH]c2ccccc12,98.9% (inactive)
13,FC(F)(F)c1cn(CC2CNC2)c2ncnc(Cl)c12,104% (inactive)
14,Cc1cc(N2CCOCC2)nc(N(CCNc2ccnc3cc(Cl)ccc23)Cc2ccco2)n1,10.9% (inactive)
15,C[C@H]1C=C(C[C@@H](O)CCCCCCCCCC[C@@H](O)[C@H]2CCC(=O)O2)C(=O)O1,100% (inactive)
16,S=c1ssnc1-c1ccccn1,40.1% (inactive)
17,CC1(C)N=C(N)N=C(N)N1c1cccc(CCCCc2ccccc2)c1,17.9% (inactive)
18,O=[N+]([O-])c1cccc2cc(S(=O)(=O)O)ccc12,94% (inactive)
19,CCOc1cccc(Nc2nc(N)nc3[nH]c4ccc(O)cc4c23)c1,27.2% (inactive)

row,SMILES,growth
1,NN=C(c1ccc(Cl)cc1)c1ccc(Cl)cc1,110% (inactive)
2,O=C(N/N=C1\SCC(=O)N1c1ccccc1)c1cc(-c2cc3ccccc3o2)nn1-c1ccccc1,112% (inactive)
3,COc1ccc(N)c(S)c1,105% (inactive)
4,Nn1c(SCC(=O)Nc2cc(Cl)c(Cl)cc2Cl)nnc1-c1cc(F)c(Cl)cc1Cl,123% (inactive)
5,COc1cc(-c2nc3sc(C)cn3c2/C=C2\C(=O)Nc3ccccc32)c(Br)c(OC)c1OC,56.5% (inactive)
6,CC(=S)Nc1ccccc1,109% (inactive)
7,O=C(Nc1ccc(Cl)c(Cl)c1)Nc1ccc(Cl)c([N+](=O)[O-])c1,-0.585% (active)
8,CCOC(=O)C(C)(CSSCC(C)(NC(=O)c1ccc2ccccc2c1)C(=O)OCC)NC(=O)c1ccc2ccccc2c1 (stereo unspecified),103% (inactive)
9,O=C(NC(=S)Nc1ccc(Cl)cc1)c1ccccc1,117% (inactive)
10,CSc1nc(N)nc2c1ncn2C,93.5% (inactive)
11,O=C(O)c1cc2ccccc2cc1Nc1ccccc1,127% (inactive)
12,O=C1CN(CCN2CC(=O)NC(=O)C2)CC(=O)N1,107% (inactive)
13,c1nc(SC2=NCCN2)c2[nH]cnc2n1,22.6% (inactive)
14,O=C(C[n+]1cccc(Br)c1)c1ccc2c(c1)CCCC2,105% (inactive)
15,NS(=O)(=O)c1ccc(-n2nc(-c3ccc(Cl)cc3)ccc2=O)cc1,123% (inactive)
16,O=[N+]([O-])c1ccc(NS(=O)(=O)c2ccccc2)c2ccccc12,53.1% (inactive)
17,CCC1S/C(=N\N=C(/C)c2cccs2)N(c2ccccc2)C1=O (stereo unspecified),114% (inactive)
18,Cc1cc(NCCN(C(C)C)C(C)C)nc(/N=C(\N)Nc2ccc(Cl)c(C(F)(F)F)c2)n1,-80.6% (active)
19,C=CCn1c(SCC(=O)Nc2ccc(/C(C)=N\O)cc2)nnc1-c1cc(-c2ccc(OC)cc2)nc2ccccc12,37.5% (inactive)
